Compound activity: PubChem BioAssay, The Scripps Research Institute Molecular Screening Center
hcDAF-12 act: activators of H. contortus DAF-12 nuclear receptor; AID 652067; HEK293 hcDAF-12 lit1-tk-luc reporter, luminescence; 0% DMSO, 100% Δ7-dafachronic acid; activation, % at 6.8 µM; 370,000 tested, 1.4% active;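 active means activation above the mean of all tested compounds plus 3 SD, cut at about 5.5% in these data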;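 further: 100% = response to 3 µM Δ7-dafachronic acid high control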
DAX1 inh-1: DAX1 (NR0B1) inhibition, primary screen; HEK293T StAR-luciferase reporter, SF-1/DAX-1 repression relief; inhibition, % at 6.8 µM; 370,000 tested, 1.1% active; AID 652010;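 active means inhibition above the mean over all tested compounds plus 3 SD, cut at about 3.6% in these data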;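 further: 0% = DAX-1 cells with DMSO and 100% = cells lacking DAX-1 with DMSO; higher inhibition means more luminescence from relief of DAX-1 repression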
ssDAF-12 act: S. stercoralis DAF-12 activation, primary screen; HEK293 ssDAF-12/GRIP1 lit1-tk-luc reporter, luminescence; % of 3 µM dafachronic acid response; activation, % at 6.8 µM; 370,000 tested, 1% active; AID 652126;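 active means activation above the mean over all tested compounds plus 3 SD, cut at about 0.9% in these data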;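 further: 0% = DMSO-only wells and 100% = 3 µM delta7-dafachronic acid wells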
DAX1 inh-2: inhibitors of human orphan nuclear receptor DAX1 (NR0B1); HEK293 Gal4-DAX1 luciferase reporter, luminescence; inhibition, % at 6.75 µM; 340,000 tested, 0.99% active; AID 504766;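 active means inhibition above the mean over all tested compounds plus 3 SD, cut at about 4.2% in these data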;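 further: 0% = DAX1-transfected cells with DMSO and 100% = empty-vector control cells with DMSO; inhibition shows as a rise in luminescence from relieved DAX1 repression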
Target sequence (P51843 207-470 limits assumed): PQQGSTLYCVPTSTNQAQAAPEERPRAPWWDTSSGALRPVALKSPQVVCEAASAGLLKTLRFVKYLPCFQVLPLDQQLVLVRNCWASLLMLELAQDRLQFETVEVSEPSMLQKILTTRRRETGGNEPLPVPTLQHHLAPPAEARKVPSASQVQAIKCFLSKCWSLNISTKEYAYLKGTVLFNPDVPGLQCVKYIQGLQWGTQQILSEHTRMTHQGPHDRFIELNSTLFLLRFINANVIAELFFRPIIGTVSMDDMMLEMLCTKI
hgDAF12 agonist: agonists of H. glycines DAF-12 nuclear receptor. HEK293 GAL4-hgDAF12 UAS-luciferase reporter, agonist luminescence; normalized to butyrate control. activation, % at 6.8 µM. 370,000 tested, 1.8% active. AID 687014;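 active means activation above a cutoff set at the mean of all screened compounds plus 3 SD, cut at about 10% in these data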;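 further: 0% = DMSO wells and 100% = sodium butyrate wells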
LXR ag: activates human LXR-beta, counter-screen for hcDAF-12 agonists; HEK293 Gal4-LXR tk-luc reporter, luminescence, 24 h; normalized: DMSO 0%, positive control 100%; shares compounds with hcDAF-12 act; activation, % at 6.8 µM; 3,400 tested, under 10 active;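 active means mean percent activation of the reporter above a cutoff set as the average over tested compounds plus their standard deviation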
hcDAF12 conf: confirmation of H. contortus DAF-12 agonists | shares compounds with hcDAF-12 act | HEK293 hcDAF-12 lit1-tk-luc reporter, luminescence; % of Δ7-dafachronic acid response | activation, % at 6.8 µM | 3,400 tested, 61% active;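 active means mean activation across triplicate tests above the threshold derived from the earlier primary screen, cut at about 5.5% in these data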;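 further: 0% = DMSO only wells and 100% = 3 µM Δ7-dafachronic acid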
An asterisk follows results filed as active. This is a sample that favours compounds with a hit; in the whole collection about 4.1% have one here.

What do the screens show for `COc1ccc(CCNC(=O)c2ccc3ccccc3n2)cc1`?
hcDAF-12 act: 7.2*; DAX1 inh-1: 0; ssDAF-12 act: 0; DAX1 inh-2: 0; hgDAF12 agonist: 11*; LXR ag: 0; hcDAF12 conf: 4

What do the screens show for `O=C(Cn1cncn1)NCc1cccc(OC(F)F)c1`?
hcDAF-12 act: 6.8*; DAX1 inh-1: 0; ssDAF-12 act: -1; DAX1 inh-2: -1; hgDAF12 agonist: -1; LXR ag: 0; hcDAF12 conf: 2

What do the screens show for `O=C1CSc2ccc(C(=O)N3CCCC(C(=O)N4CCN(c5ccc(F)cc5)CC4)C3)cc2N1` (stereo not given)?
hcDAF-12 act: -5; DAX1 inh-1: -2; ssDAF-12 act: -1; hgDAF12 agonist: -5

What do the screens show for `O=[N+]([O-])c1ccccc1N/N=C/c1c[nH]c2ccccc12`?
hcDAF-12 act: 11*; DAX1 inh-1: 3; ssDAF-12 act: 2.5*; DAX1 inh-2: 3; hgDAF12 agonist: 21*; LXR ag: 1; hcDAF12 conf: 17*

What do the screens show for `Cc1occc1C(=O)N=Nc1c(O)n(C)c2ccccc12`?
hcDAF-12 act: 15*; DAX1 inh-1: 3; ssDAF-12 act: 1.0*; DAX1 inh-2: 1; hgDAF12 agonist: 17*; LXR ag: 2; hcDAF12 conf: 15*

How did N/C(CS(=O)(=O)c1ccccn1)=N\OC(=O)c1ccccc1Cl do in these assays?
hcDAF-12 act: 7.3*; DAX1 inh-1: 1; ssDAF-12 act: 0; hgDAF12 agonist: 8; LXR ag: 1; hcDAF12 conf: 4

How did Cc1cc(O)c(C(=O)/C=C/c2ccc(C(C)C)cc2)c(=O)o1 do in these assays?
hcDAF-12 act: 8.6*; DAX1 inh-1: 2; ssDAF-12 act: 1.1*; DAX1 inh-2: 5.7*; hgDAF12 agonist: 11*; LXR ag: 0; hcDAF12 conf: 3

How did COC(=O)[C@]12C[C@H](CC(=O)NCc3cccc(C(F)(F)F)c3)C(=O)N(Cc3cccc4ccccc34)C1=C[C@H](C1CCCC1)O[C@@H]2C do in these assays?
hcDAF-12 act: 1; DAX1 inh-1: -1; ssDAF-12 act: -1; hgDAF12 agonist: 2

What do the screens show for `N/C(=N\OC(=O)c1ccc(Cl)cc1[N+](=O)[O-])c1ccccn1`?
hcDAF-12 act: 8.6*; DAX1 inh-1: 1; ssDAF-12 act: 0; DAX1 inh-2: 3; hgDAF12 agonist: 12*; LXR ag: 1; hcDAF12 conf: 2

Results for CCN(CC)CCn1c(NC(=O)c2ccc(C)cc2)nc2ccccc21 ?
hcDAF-12 act: 11*; DAX1 inh-1: 1; ssDAF-12 act: 1.0*; DAX1 inh-2: 3; hgDAF12 agonist: 10; LXR ag: 0; hcDAF12 conf: 5

Results for CCOC(=O)CC[C@H]1CC[C@]2(CCCN(S(=O)(=O)c3ccccc3)C2)O1 ?
hcDAF-12 act: -2; DAX1 inh-1: 0; ssDAF-12 act: -1; hgDAF12 agonist: -3

What do the screens show for `COCc1[nH]nc2c1C(c1ccccc1)NC2=O` (stereo not given)?
hcDAF-12 act: 0; DAX1 inh-1: 1; ssDAF-12 act: 0; hgDAF12 agonist: -1

What do the screens show for `CCCn1cnc2c(SCc3ccccn3)nc(N)nc21`?
hcDAF-12 act: 1; DAX1 inh-1: 1; ssDAF-12 act: -1; DAX1 inh-2: 1; hgDAF12 agonist: -3

What do the screens show for `COc1ccc(S[C@]2(C(=O)N3CCOCC3)CC(=O)N(c3ccccc3)[C@@H]2c2ccc(OC)cc2)cc1`?
hcDAF-12 act: -1; DAX1 inh-1: -1; ssDAF-12 act: -1; hgDAF12 agonist: 2

How did CCOC(=O)CC[C@@H]1CC[C@]2(CCCN(Cc3nccs3)C2)O1 do in these assays?
hcDAF-12 act: -1; DAX1 inh-1: 1; ssDAF-12 act: -1; hgDAF12 agonist: -5

How did Oc1cccc(-c2nnc(-c3cccc(O)c3)nn2)c1 do in these assays?
hcDAF-12 act: 12*; DAX1 inh-1: 4.1*; ssDAF-12 act: 2.3*; DAX1 inh-2: -5; hgDAF12 agonist: 2; LXR ag: 2; hcDAF12 conf: 17*

Results for N#CC1(P(=O)(c2ccccc2)c2ccccc2)CCCC1 ?
hcDAF-12 act: -1; DAX1 inh-1: 0; ssDAF-12 act: -1; DAX1 inh-2: 0; hgDAF12 agonist: 2

Results for Cn1c(NC(=O)/C=C/c2ccccc2)cc(=O)n(C)c1=O ?
hcDAF-12 act: 11*; DAX1 inh-1: 1; ssDAF-12 act: 1.3*; DAX1 inh-2: 4.8*; hgDAF12 agonist: 2; LXR ag: 1; hcDAF12 conf: 6.3*

How did C[C@@H]1ON(C)[C@H]2C[C@H]3c4cc(Br)ccc4CCN3C[C@@H]12 do in these assays?
hcDAF-12 act: 0; DAX1 inh-1: 1; ssDAF-12 act: -1; hgDAF12 agonist: -3

How did Cc1ccc(CNS(=O)(=O)c2cc3c(cc2C)N(C)CCO3)cc1 do in these assays?
hcDAF-12 act: 3; DAX1 inh-1: -1; ssDAF-12 act: -1; DAX1 inh-2: 1; hgDAF12 agonist: 1

Results for CCOC(=O)c1c(C)oc2c1c(C(c1ccccc1)N1CCOCC1)c(O)c1ccccc12 (stereo not given) ?
hcDAF-12 act: 11*; DAX1 inh-1: 4.0*; ssDAF-12 act: 1.0*; DAX1 inh-2: 4.2*; hgDAF12 agonist: 13*; LXR ag: 1; hcDAF12 conf: 7.3*

What do the screens show for `Cn1cc([N+](=O)[O-])c(C(=O)N/N=C\c2c[nH]c3ccccc23)n1`?
hcDAF-12 act: 16*; DAX1 inh-1: 0; ssDAF-12 act: 0; DAX1 inh-2: 1; hgDAF12 agonist: -1; LXR ag: 0; hcDAF12 conf: 3

How did O=C(c1ccc(Cl)cc1)N1CCCCC(Sc2nnc(-c3ccc4c(c3)OCO4)o2)C1=O (stereo not given) do in these assays?
hcDAF-12 act: 6.9*; DAX1 inh-1: 4.2*; ssDAF-12 act: 1; DAX1 inh-2: -2; hgDAF12 agonist: 10*; LXR ag: 0; hcDAF12 conf: 2

What do the screens show for `C=CCOC(=O)N1CCN(C(=O)c2ccc3nc(C)n(C4CCCC4)c3c2)CC1`?
hcDAF-12 act: -1; DAX1 inh-1: 1; ssDAF-12 act: -2; hgDAF12 agonist: 1

Results for COc1ccc(/C=C/C(=O)C2C(=O)C=C(C)OC2=O)cc1O (stereo not given) ?
hcDAF-12 act: 13*; DAX1 inh-1: 0; ssDAF-12 act: 1.6*; DAX1 inh-2: 1; hgDAF12 agonist: 6; LXR ag: 0; hcDAF12 conf: 3

Results for Cc1ncoc1C(=O)Nc1ccc2c(c1)OCCO2 ?
hcDAF-12 act: 0; DAX1 inh-1: 0; ssDAF-12 act: -1; DAX1 inh-2: 0; hgDAF12 agonist: -2

How did Cc1cccc(NC(=O)CCc2nc3sc4c(c3c(=O)[nH]2)CCCC4)c1 do in these assays?
hcDAF-12 act: -2; DAX1 inh-1: -1; ssDAF-12 act: -1; DAX1 inh-2: 0; hgDAF12 agonist: 3
